Pf Dd2 growth: qHTS Primary assay for Inhibitors of Plasmodium falciparum Dd2 growth in vitro; 120,000 tested, 4.3% active; Potency, µM (doses to about 28.9 µM), for inactives: at the highest dose activity, negative = inhibition, usual class: inhibitors; AID 1347417, 2020; P. falciparum Dd2 growth, SYBR Green, 72 h; active means well fitted inhibition curve with a large enough effect;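 further: plate controls were DMSO vehicle for no effect and reference drug for full effect; nearly all actives have a fitted effect of over 65% in size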
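Infected erythrocytes (Dd2, 0.3% parasitemia, 2.5% hematocrit final) are added to compound in RPMI-1640/Albumax II medium, grown 72 h at 37C in low oxygen, then lysed with saponin/Triton-X containing SYBR Green and read by fluorescence.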
An asterisk follows results filed as active; [ ] = dose if it differs, or a comment. Shown is part of a subset that was picked to be rich in hits. Potency means the concentration at half of the fitted maximal effect.

How did O=C(CCc1c[nH]c2ccccc12)N1C[C@@H](CO)[C@H](c2ccccn2)C1 do in these assays?
Pf Dd2 growth: inactive

What do the screens show for `CCN1CCN(CCCNC(=O)Cn2c(-c3cccs3)cc3cc(Cl)ccc32)CC1`?
Pf Dd2 growth: 11.2µM*

Results for COc1cccc(C(=O)N2CCc3onc(-c4cccc(F)c4)c3C2)c1OC ?
Pf Dd2 growth: -13.8%

Results for CCNc1cc(N2CCN(C3CCCCC3)CC2)c2noc3c2c1C(=O)c1ccccc1-3 ?
Pf Dd2 growth: 5.01µM*

Results for COC[C@H]1C[C@@H](NC(=O)c2ccc(Cl)cc2)[C@H](O)[C@@H]1O ?
Pf Dd2 growth: 8.6%[44.1 µM]

Results for O=C(C1CC(=O)N(c2n[nH]c3cccc(F)c23)C1)N1CCN(Cc2ccccc2)CC1 (stereo not given) ?
Pf Dd2 growth: -9.5%

Results for COc1ccccc1CCC(=O)N1CCC(Cc2nncn2C)CC1 ?
Pf Dd2 growth: -8.3%

How did c1ccc(-c2ccc3ncc(Nc4ncccn4)n3n2)cc1 do in these assays?
Pf Dd2 growth: inactive

Results for O=C(COc1ccccc1)Nc1sc2c(c1C(=O)Nc1ccccc1)CCCCC2 ?
Pf Dd2 growth: 24.6%

How did CN(C)c1cccc(C(=O)Nc2ccc(-c3nnc4n3CCCC4)cc2)c1 do in these assays?
Pf Dd2 growth: -8.0%

How did CCCN(CC1CCOC1)S(=O)(=O)c1ccc(F)c(C)c1 (stereo not given) do in these assays?
Pf Dd2 growth: 93.0%[5.79 µM]

What do the screens show for `Cc1cccn2c(=O)cc(COc3cccc(NC(=O)Nc4cccc(Cl)c4)c3)nc12`?
Pf Dd2 growth: inactive

Results for Cc1ccc(-c2ccc3ncn(Cc4ccccn4)c(=O)c3n2)c(C)c1 ?
Pf Dd2 growth: inactive

Results for CCC(=O)N1CCc2cc(Br)cc(S(=O)(=O)CCC(=O)Nc3ccc(Cl)cc3)c21 ?
Pf Dd2 growth: 5.01µM*

How did CCn1nccc1C(=O)N1CCCCCCNC(=O)CC1 do in these assays?
Pf Dd2 growth: inactive

Results for O=C(c1ccccc1)c1ccc2nc(N3CCN(c4ccc(F)cc4)CC3)c3nncn3c2c1 ?
Pf Dd2 growth: 11.2µM*

How did Cc1c(C(=O)Nc2cccc(C(F)(F)F)c2)sc2nc3n(c(=O)c12)CCCC3 do in these assays?
Pf Dd2 growth: 10µM*

What do the screens show for `C=Cc1ccc(Cn2c(C(=O)O)c(CNCc3ccccc3)c3ccc(C)cc32)cc1`?
Pf Dd2 growth: 7.94µM*

How did CC(C)n1cc(CN2CCCC2C(=O)Nc2cccc(-n3cccn3)c2)cn1 (stereo not given) do in these assays?
Pf Dd2 growth: inactive

Results for CCS(=O)(=O)N1CCCCCCNC(=O)[C@@H]2C[C@@H](C(=O)N3CCN(c4ccccn4)CC3)C[C@@H]21 ?
Pf Dd2 growth: -14.8%

What do the screens show for `Cc1cn2nc(C(=O)N3CCN(c4ccccc4F)CC3)cc2c(N2CCCC2)n1`?
Pf Dd2 growth: 0.4%

What do the screens show for `Cc1c(-c2ccc(F)cc2)[nH]c2ccc(CNCc3cnn(C)c3)cc12`?
Pf Dd2 growth: inactive

Results for O=c1n(CC2CC2)nc2n1CCN(S(=O)(=O)c1ccc(Cl)s1)CC2 ?
Pf Dd2 growth: -10.5%

What do the screens show for `CS(=O)(=O)N1CCCCCNC(=O)[C@@H]2CCCC[C@@H]21`?
Pf Dd2 growth: -2.4%

How did COC(=O)c1scc(-c2ccc(C)cc2)c1S(=O)(=O)N1CCN(c2ccccc2)CC1 do in these assays?
Pf Dd2 growth: 0.0%

What do the screens show for `Cc1ccc(C(=O)N2CCc3nc(C4CC4)nc(-c4ccc(Cl)cc4)c3C2)cc1`?
Pf Dd2 growth: -30.0%

Results for CC(C)N1C(=O)CO[C@H]2CCN(Cc3ccccc3)CC[C@@H]21 ?
Pf Dd2 growth: -24.5%[44.1 µM]

Results for Cc1cnc(C(=O)N2CCC3(CC2)c2[nH]c4ccccc4c2CCN3C)cn1 ?
Pf Dd2 growth: inactive

Results for O=C(NCc1ccccc1)c1c(OCC2CC2)cc(=O)n2c1CCOCC2 ?
Pf Dd2 growth: 8.3%

How did COc1ccc(C(=O)NCC(c2ccc3c(c2)OCO3)N2CCOCC2)cc1 (stereo not given) do in these assays?
Pf Dd2 growth: 48.5%

How did O=C(NC1CCS(=O)(=O)C1)C1CCN(c2cnn(Cc3ccccc3)c(=O)c2)C1 (stereo not given) do in these assays?
Pf Dd2 growth: -20.6%

How did COc1ccccc1-c1ccnc(N[C@H]2CO[C@H]3[C@@H]2OC[C@@H]3NC(=O)c2ccccc2)n1 do in these assays?
Pf Dd2 growth: -23.1%[44.1 µM]

Results for CCOc1ccc(C(=O)c2cn(CC(=O)Nc3ccc(OC)cc3)c3cc4c(cc3c2=O)OCCO4)cc1 ?
Pf Dd2 growth: 25.2%

What do the screens show for `O=c1cc(-c2cnccn2)oc2c(Nc3cccc(OC(F)(F)F)c3)nccc12`?
Pf Dd2 growth: -3.0%[44.1 µM]

Results for O=C(Nc1ccc2c(c1)CCC2)c1cc2n(n1)CC(c1ccc(Cl)cc1)OC2 (stereo not given) ?
Pf Dd2 growth: -17.1%

Results for Cc1oc2c(c1C(=O)N1CCCCCC1)CN(Cc1cccc(F)c1)CC2 ?
Pf Dd2 growth: 3.98µM*

Results for c1ccc(CN2CCC(N3CC(OCC4CC4)C34CCOCC4)CC2)cc1 (stereo not given) ?
Pf Dd2 growth: 5.62µM*

What do the screens show for `C[C@H]1[C@@H]2[C@@H](O)C([C@H](C)C(=O)NC3CC3)CC[C@@]2(C)CC[C@@H]1NC(=O)c1ccccn1` (stereo not given in full)?
Pf Dd2 growth: inactive

Results for Cc1cc2cc(C(=O)N(C)Cc3ccc4nsnc4c3)ccc2o1 ?
Pf Dd2 growth: -7.0%

How did Cc1noc(C)c1-c1cc2cc(C(C)C)oc2c(NC2CCN(C)CC2)n1 do in these assays?
Pf Dd2 growth: 10µM*

How did CCCSCCCNC(=O)C1CCN(C(=O)c2cc3sccc3n2C)CC1 do in these assays?
Pf Dd2 growth: 14.1µM*

How did c1ccc(C2=NOC3(CCCN(Cc4cccc5ccccc45)C3)C2)nc1 (stereo not given) do in these assays?
Pf Dd2 growth: inactive

How did CC[C@H]1CN(S(=O)(=O)c2ccccc2)CC[C@H]1CC(=O)NC1CCCC1 do in these assays?
Pf Dd2 growth: inactive

Results for COc1ccccc1NC(=O)Cn1c(C)ccc(NS(=O)(=O)c2ccccc2)c1=O ?
Pf Dd2 growth: 1.41µM*

How did COc1cc(Cl)ccc1-c1nc(C2CC(=O)N(C3CCCCC3)C2)no1 (stereo not given) do in these assays?
Pf Dd2 growth: 21.5%

What do the screens show for `COc1ccc(C(=O)NCCc2ncc(C)n2Cc2ccc(F)cc2)cn1`?
Pf Dd2 growth: -11.3%

What do the screens show for `Cn1cccc1CN1CCC(N2CC(OCC3CC3)C23CCCCC3)CC1` (stereo not given)?
Pf Dd2 growth: 0.631µM*

Results for CN(C)c1nc2c(c(=O)[nH]1)CCN(Cc1cccnc1)CC2 ?
Pf Dd2 growth: 5.1%[5.79 µM]

What do the screens show for `Cc1noc(C)c1CC(=O)N1CCCCCCNC(=O)CC1`?
Pf Dd2 growth: 16.2%

How did CCc1ccc(NC(=O)CSc2nc(-c3ccc(C)cc3)nc3c2Cc2c(CO)cnc(C)c2O3)cc1 do in these assays?
Pf Dd2 growth: -27.2%

Results for Cn1ccnc1C(=O)N1CCCC1c1nncn1Cc1ccncc1 (stereo not given) ?
Pf Dd2 growth: 0.9%

How did COc1ccc(C2CC(=O)c3c([nH]c(C(=O)OCc4ccccc4)c3C)C2)cc1 (stereo not given) do in these assays?
Pf Dd2 growth: -12.5%

Results for Cc1noc(C)c1CN1CCN(C(=O)C2CCCN2)CC1 (stereo not given) ?
Pf Dd2 growth: 24.2%

What do the screens show for `O=C(C[C@H]1NC(=O)c2ccccc2NC1=O)Nc1nc(-c2cccnc2)cs1`?
Pf Dd2 growth: inactive
